From PubChem BioAssay
The entries come from a sample that favours hits as a whole.
Tgondii IFNg = blocks Toxoplasma gondii growth in the presence of IFN-gamma; Toxoplasma gondii growth in IFN-gamma-treated host cells; hits give low values; activity change, negative = inhibition, % (no concentration beside the values); 3.8% of 69,000 active; in the data active = activity change below about -70%, passing the limit was not always enough;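 note: host cells are HeLa cells infected with Toxoplasma gondii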
The depositor's hits bear a star; i = inactive; ! = a repeat was not active.

SMILES	Tgondii IFNg
CC1CCCCN1CCNC(=O)c1nc(-c2ccc(Cl)cc2)n2c1CCCCC2 (stereo not drawn)	6
Oc1ccc([C@H]2COc3cc(O)ccc3C2)cc1	-73*!
Cc1ccc(NC(=O)CN2CCC3(CC2)N=C(c2ccc(C(C)(C)C)cc2)C(=O)N3)cc1C	-76*
COC1CCCC(C(=O)N2CCC3(CC2)C(=O)Nc2ccc(-c4cccc(F)c4)cc23)C1 (stereo not drawn)	11
Cc1cc(C(F)(F)F)n2nc(C3CCCN(C(=O)c4cc5c(s4)CCCC5)C3)cc2n1 (stereo not drawn)	-104*
CN(C)/N=N/c1nc[nH]c1C(N)=O	-83*
COc1ccc(Oc2cccc(F)c2CNC(=O)c2ccc(OC)cc2)cc1	-88*
Cc1ccc(NC(=O)CN2CCC3(CC2)N=C(c2cccc(F)c2)C(=O)N3)cc1C	38
COc1ccc(-c2ccc3n(c2=O)C[C@H]2[C@H](CO)[C@@H](C(=O)NCC4CC4)N(C(=O)NC(C)C)[C@@H]32)cc1	-25
COc1ccc(C(=O)N2CCc3c([nH]c4ccccc34)C2c2ccc(C)cc2)cc1 (stereo not drawn)	i
CC(C)CNC(=O)[C@H]1C[C@@H]2CN(C(=O)NC3CCCC3)C[C@H]1O2	0
CCOCC1c2c(ncn2C)CCN1C(=O)c1cnccn1 (stereo not drawn)	0
Cc1ccc(-c2nc3cnccn3c2NCCC(=O)NC2CCN(C)CC2)cc1	53
Nc1cccc(-c2nc3ccccc3[nH]2)c1	52
COc1ccc2c(c1)NC1(CCN(S(=O)(=O)c3c(C)cc(C)cc3C)CC1)c1cccn1-2	-35
CC(=Nc1ccccc1)C1=C(O)CCCC1=O	15
Cc1cn([C@@H]2C[C@@H](O)[C@H](CO)O2)c(=O)[nH]c1=O	1
Cc1ccc2c(c1)NC1(CCN(C(=O)CCc3ccccc3)CC1)c1cccn1-2	5
C[C@H]1CN([C@@H](C)CO)C(=O)Cc2cc(NC(=O)c3ccncc3)ccc2O[C@@H]1CN(C)C(=O)Nc1ccc(F)cc1	-28
Cc1nonc1OCCn1cnc(-c2ccccc2)c1-c1ccc(CO)o1	5
Cc1cc(C)c(NC(=O)Cn2c(=O)cc(C(=O)N3CCCC3)c3ccccc32)c(C)c1	9
COc1ccc(C2c3[nH]c4ccccc4c3CCN2C(=O)CCC2CCCC2)cc1 (stereo not drawn)	-55
COc1ccc(-c2nc3c(s2)CN(S(=O)(=O)c2cccs2)CC3)cc1	-94*
CCc1ccc(S(=O)(=O)c2cnc(N3CCC(C(N)=O)(N4CCCCC4)CC3)nc2N)cc1	-78*
C[C@@H]1CN([C@@H](C)CO)C(=O)CCCn2nncc2CO[C@@H]1CN(C)S(=O)(=O)c1ccc2c(c1)OCCCO2	79
SMILES	Tgondii IFNg
O=C(NC1CC1)c1cc2n(n1)CCN(c1nccc(C(F)(F)F)n1)C2	-63
CCc1ccc(NC(=O)CN2C(=O)CCc3cc(Br)ccc32)cc1	122
c1ccc(CN=C2Sc3nc4cc5c(cc4cc3CN2CC2CCCO2)OCO5)cc1 (stereo not drawn)	-16
CN1C(=O)c2cc(NS(=O)(=O)c3cccc(F)c3)ccc2OC[C@H]2O[C@@H](CC(=O)NCCN3CCCCC3)CC[C@@H]21	22
O=C(NCc1coc(-c2ccccc2)n1)c1cccc2ccnn12	-80*
O=C(Cc1cccc(F)c1)N1CCn2cc(Cn3cncn3)nc2C1	-15
O=c1c(C(c2cccnc2)c2c(O)nc3n(c2=O)CCS3)c(O)nc2n1CCS2	13
O=S(=O)(c1ccc(F)cc1)N1CC[C@H]2[C@@H]1CCN2c1ncccn1	-3
CCOc1ccccc1-c1nc(Cn2nnc(C(=O)Nc3ccccc3OC)c2C)c(C)o1	-19
C[C@H]1CN([C@@H](C)CO)C(=O)c2cc(NC(=O)Nc3ccccc3)ccc2O[C@H]1CN(C)Cc1ccccc1	12
CN(C)C(=O)COCC1CC2(CCN(Cc3cnn(C)c3)CC2)CO1 (stereo not drawn)	-32
Cc1cc(C)n(-c2ncc(S(=O)(=O)C(C)(C)C)c(N)n2)n1	60
CCCN1CCCC(C2C(=O)Nc3ccccc32)C1 (stereo not drawn)	24
Cc1noc(C)c1C(=O)Nc1ccc(Sc2ccccc2)nc1Sc1ccccc1	-89*
C[C@H]1CN([C@@H](C)CO)C(=O)c2cc(C#Cc3ccccc3)cnc2O[C@H]1CN(C)C(=O)c1ccccc1	-14
CC(C)(NC(=O)c1cccs1)C(=O)NC1(c2ccccc2Cl)CC1	-14
COc1cccc(=O)c2c(C)n(CC(=O)c3ccccc3)c(C)c12	33
O=C(c1ccc(F)cc1)N1c2ccccc2Sc2ccc(C(F)(F)F)cc21	-76*
OC(CN1CCN(c2ncccn2)CC1)c1ccc(F)cc1 (stereo not drawn)	11
COc1ccc(Cl)cc1S(=O)(=O)N1CCc2nc(-c3ccccc3)sc2C1	-118*
OC1(CN2CCc3ccccc3C2)CCNC1 (stereo not drawn)	2
CCN(CC)CCCNC(=O)c1cc2c(c3ccccc3n2CC2CC2)n1C	-77*
Cc1ccc(S(=O)(=O)N(C)C[C@@H]2Oc3cc(C#CC4CCCC4)ccc3S(=O)(=O)N([C@@H](C)CO)C[C@H]2C)cc1	-109*
O=C1c2c(O)ccc(O)c2C(=O)c2c(NCCNCCO)ccc(NCCNCCO)c21	-88*
Cc1oc(-c2cccc(C(F)(F)F)c2)nc1CN1CCCC(C(N)=O)C1 (stereo not drawn)	4
SMILES	Tgondii IFNg
N#CCNC(=O)C1CC(=O)N(CCc2c[nH]c3ccc(F)cc23)C1 (stereo not drawn)	298
Cn1c(N2CCN(c3ccc(C(F)(F)F)cn3)CC2)cc(=O)n(C)c1=O	6
O=C1N[C@H](Cc2ccccc2)COCc2cn(nn2)CC[C@H]1Cc1cccc(F)c1	48
O=C(c1cccnc1)N1CCc2c([nH]c3ccccc23)C1c1ccc(F)cc1 (stereo not drawn)	76
COc1cccc(-c2nc3cnccn3c2NCCC(=O)NC2CCN(C)CC2)c1	-18
NC(=O)c1ccc2[nH]ccc2c1	-9
CCOC(=O)C1C(=O)OC(C)(C)C1C(C)C(=O)c1ccc(C)cc1 (stereo not drawn)	7
Cc1ccc(NC(=O)CN2C(=O)CCc3cc(S(=O)(=O)N4CCCCC4C)ccc32)cc1F (stereo not drawn)	-47
Cc1ccc(NC(=O)c2nnn(Cc3nc(-c4cccc(Cl)c4)oc3C)c2C)c(Cl)c1	-3
CCCCS(=O)(=O)N1CCC2(CC2C(=O)N(C)Cc2ccccn2)C1 (stereo not drawn)	114
O=C(NCc1ccccc1-n1cccn1)C1CC2(CCNCC2)CN1 (stereo not drawn)	2
C=CCN(c1ccc(C(=O)O)cc1)S(=O)(=O)c1ccc(NC(=O)OC)cc1	6
Cc1noc(C)c1Cc1ccc(C(=O)NC(C)Cc2ccccn2)o1 (stereo not drawn)	7
CCOC(=O)Cn1nc2nnc(-c3ccc(F)cc3)c(-c3ccc(F)cc3)n2c1=O	-36
CCc1ccc(NC(=O)c2nc(Nc3ccccc3)c3ccccc3n2)cc1	-6
Cc1ccc(C2(C(=O)N3CCC(c4onc5c4CCCC5)CC3)CCCC2)cc1	-44
N#Cc1cccc(NC(=O)C2=CC3(CCNCC3)Oc3ccccc32)c1	-4
Cc1ncoc1C(=O)N1CCCC(C(=O)c2ccc(-c3ccccc3)c(F)c2)C1 (stereo not drawn)	22
Cc1ccc(N2CCN(C(=O)c3ccc(-c4csc(C5CC5)n4)cc3)CC2)c(C)c1	9
Cc1ccc(-c2ccc(OCCNC(=O)c3sc(-c4ccccc4)nc3C)nn2)cc1	3
CC(/C=C1\SC(=O)N(CCCC(=O)O)C1=O)=C\c1ccccc1	-82*
CC(C)c1csc(C(=O)N2CC[C@@H]3CC[C@H](C2)N3C)n1	-4
Cc1ccc(F)cc1NC(=O)c1c(O)c2ccccc2n(-c2ccccc2)c1=O	81
CC[N+](CC)(CC)CCC(O)(c1ccccc1)C1CCCCC1 (stereo not drawn)	22
O=C(O)CCC(=O)N1CC2CC1C[C@@H]2Oc1cccnc1 (stereo partly drawn)	-22
Cc1ccc(-c2nc(C)c(CCNC(=O)C(=O)Nc3ccc4c(c3)OCO4)s2)cc1	-69
